Targets with a hit are over-represented here; the source holds about 8,800 in all. About 0.5% of all pairs of compound and target were hits. Unmarked numbers belong to inactive results.
Compound: Cn1cc(-c2ccc3c(c2)CCN3C(=O)Cc2cccc(C(F)(F)F)c2)c2c(N)ncnc21
Test: log2 fold change, soluble protein after heating vs DMSO (PISA); higher = thermal stabilisation; K562 lysate, 10 uM; active = over 0.2 and 3.5 SD of the protein, either way, in both replicates (recomputed)
Summary of the method: (§1)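 To prepare the extract, K562 pellets were dounce-homogenised in PBS pH 7.4 with 1 mM MgCl2, giving crude material at 1 mg/mL protein. This was treated with 10 μM compound for 30 min, then heated in aliquots for 3 min over 48°C-58°C before pooling and addition of NP-40 to 0.5% at 4°C. Centrifugation at 21,000xg for 90 min left soluble protein in the supernatant, which TMTpro 16plex LC-MS/MS quantified with equalised channel sums. Results are log-two fold changes in thermal stability compared with solvent controls, from duplicates.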

Chain of UniProt Q9UKY1 (Q9UKY1 whole entry, looked up): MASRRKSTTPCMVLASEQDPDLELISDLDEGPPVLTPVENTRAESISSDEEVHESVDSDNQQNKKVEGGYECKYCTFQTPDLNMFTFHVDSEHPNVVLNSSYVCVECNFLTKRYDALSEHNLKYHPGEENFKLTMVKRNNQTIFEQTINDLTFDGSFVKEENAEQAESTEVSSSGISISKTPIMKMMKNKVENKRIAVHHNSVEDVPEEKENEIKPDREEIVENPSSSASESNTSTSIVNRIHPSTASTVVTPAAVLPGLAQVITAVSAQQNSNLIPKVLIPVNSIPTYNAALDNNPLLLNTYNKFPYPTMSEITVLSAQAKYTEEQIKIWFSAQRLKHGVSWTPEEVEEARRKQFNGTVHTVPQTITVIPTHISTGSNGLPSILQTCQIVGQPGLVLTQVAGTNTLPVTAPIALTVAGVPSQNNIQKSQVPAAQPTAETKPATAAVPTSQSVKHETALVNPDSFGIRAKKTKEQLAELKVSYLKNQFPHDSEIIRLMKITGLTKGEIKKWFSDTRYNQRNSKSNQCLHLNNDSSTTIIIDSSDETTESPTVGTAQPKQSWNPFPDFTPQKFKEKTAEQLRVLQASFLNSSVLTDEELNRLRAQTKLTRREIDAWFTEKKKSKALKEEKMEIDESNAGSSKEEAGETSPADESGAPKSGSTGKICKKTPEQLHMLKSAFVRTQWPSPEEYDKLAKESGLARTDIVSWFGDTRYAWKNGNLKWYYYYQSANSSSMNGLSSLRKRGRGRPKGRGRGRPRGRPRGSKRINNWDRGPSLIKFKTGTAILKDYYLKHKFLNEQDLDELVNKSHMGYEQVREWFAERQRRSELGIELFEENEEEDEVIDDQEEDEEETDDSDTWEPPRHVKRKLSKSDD
Chain of UniProt Q9UNX4 (Q9UNX4 whole entry, looked up): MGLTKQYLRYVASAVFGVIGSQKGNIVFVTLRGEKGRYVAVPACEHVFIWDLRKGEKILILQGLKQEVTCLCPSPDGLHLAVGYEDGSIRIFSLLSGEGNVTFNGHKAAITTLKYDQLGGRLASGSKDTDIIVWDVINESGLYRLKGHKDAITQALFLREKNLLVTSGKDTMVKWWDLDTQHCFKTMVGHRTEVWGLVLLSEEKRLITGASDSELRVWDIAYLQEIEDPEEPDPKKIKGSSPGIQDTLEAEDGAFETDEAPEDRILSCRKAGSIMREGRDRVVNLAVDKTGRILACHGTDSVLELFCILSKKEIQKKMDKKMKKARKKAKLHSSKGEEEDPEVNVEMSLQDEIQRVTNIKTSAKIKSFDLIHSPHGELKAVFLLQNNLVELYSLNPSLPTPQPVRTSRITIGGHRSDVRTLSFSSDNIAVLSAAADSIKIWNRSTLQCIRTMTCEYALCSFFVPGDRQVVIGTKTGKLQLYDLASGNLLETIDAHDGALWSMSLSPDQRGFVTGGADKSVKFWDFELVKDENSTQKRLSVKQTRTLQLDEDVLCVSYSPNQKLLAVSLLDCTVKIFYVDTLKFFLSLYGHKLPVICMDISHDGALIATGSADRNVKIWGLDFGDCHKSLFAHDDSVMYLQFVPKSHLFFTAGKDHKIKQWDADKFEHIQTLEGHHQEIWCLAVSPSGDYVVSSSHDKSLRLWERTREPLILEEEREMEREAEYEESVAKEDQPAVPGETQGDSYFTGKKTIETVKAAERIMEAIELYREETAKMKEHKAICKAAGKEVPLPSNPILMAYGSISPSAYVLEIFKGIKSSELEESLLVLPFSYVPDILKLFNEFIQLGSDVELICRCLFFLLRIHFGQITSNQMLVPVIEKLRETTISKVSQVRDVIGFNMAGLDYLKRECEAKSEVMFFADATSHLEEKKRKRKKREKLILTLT
Chain of UniProt Q96GY0 (Q96GY0 whole entry, looked up): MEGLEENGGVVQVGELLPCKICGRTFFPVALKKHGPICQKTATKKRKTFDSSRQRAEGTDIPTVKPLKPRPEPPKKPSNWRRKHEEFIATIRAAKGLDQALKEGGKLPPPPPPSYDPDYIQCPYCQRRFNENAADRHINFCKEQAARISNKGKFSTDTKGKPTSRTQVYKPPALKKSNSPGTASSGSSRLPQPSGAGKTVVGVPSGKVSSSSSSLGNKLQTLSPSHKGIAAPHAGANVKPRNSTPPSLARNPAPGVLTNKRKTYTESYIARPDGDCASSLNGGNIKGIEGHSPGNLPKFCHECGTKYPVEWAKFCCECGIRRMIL
Chain of UniProt Q7Z3J2 (Q7Z3J2 whole entry, looked up): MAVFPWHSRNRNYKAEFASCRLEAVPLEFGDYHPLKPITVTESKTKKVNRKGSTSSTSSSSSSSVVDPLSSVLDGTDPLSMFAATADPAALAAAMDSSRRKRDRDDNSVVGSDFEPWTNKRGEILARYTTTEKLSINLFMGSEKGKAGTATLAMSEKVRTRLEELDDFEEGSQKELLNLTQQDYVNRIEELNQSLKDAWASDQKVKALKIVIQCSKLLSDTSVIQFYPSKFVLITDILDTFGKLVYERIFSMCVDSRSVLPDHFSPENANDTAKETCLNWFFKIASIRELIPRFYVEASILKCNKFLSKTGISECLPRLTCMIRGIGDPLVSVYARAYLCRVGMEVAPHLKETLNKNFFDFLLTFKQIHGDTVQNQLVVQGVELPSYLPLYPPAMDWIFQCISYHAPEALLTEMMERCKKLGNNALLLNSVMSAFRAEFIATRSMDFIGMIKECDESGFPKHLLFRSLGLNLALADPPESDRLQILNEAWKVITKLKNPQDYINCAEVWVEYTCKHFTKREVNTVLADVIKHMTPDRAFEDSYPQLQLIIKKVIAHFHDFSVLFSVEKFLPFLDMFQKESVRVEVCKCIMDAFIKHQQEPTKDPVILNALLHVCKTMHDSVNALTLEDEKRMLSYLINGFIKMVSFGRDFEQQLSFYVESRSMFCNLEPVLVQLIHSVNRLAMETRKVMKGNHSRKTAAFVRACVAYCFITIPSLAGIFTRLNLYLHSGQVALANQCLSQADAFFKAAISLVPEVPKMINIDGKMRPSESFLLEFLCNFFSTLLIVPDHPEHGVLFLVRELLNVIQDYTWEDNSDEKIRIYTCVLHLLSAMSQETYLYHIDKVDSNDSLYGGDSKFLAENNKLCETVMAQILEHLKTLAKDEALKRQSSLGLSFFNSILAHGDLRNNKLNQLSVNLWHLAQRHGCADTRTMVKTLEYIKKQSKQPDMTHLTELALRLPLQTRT
Chain of UniProt Q9UKW4 (Q9UKW4 whole entry, looked up): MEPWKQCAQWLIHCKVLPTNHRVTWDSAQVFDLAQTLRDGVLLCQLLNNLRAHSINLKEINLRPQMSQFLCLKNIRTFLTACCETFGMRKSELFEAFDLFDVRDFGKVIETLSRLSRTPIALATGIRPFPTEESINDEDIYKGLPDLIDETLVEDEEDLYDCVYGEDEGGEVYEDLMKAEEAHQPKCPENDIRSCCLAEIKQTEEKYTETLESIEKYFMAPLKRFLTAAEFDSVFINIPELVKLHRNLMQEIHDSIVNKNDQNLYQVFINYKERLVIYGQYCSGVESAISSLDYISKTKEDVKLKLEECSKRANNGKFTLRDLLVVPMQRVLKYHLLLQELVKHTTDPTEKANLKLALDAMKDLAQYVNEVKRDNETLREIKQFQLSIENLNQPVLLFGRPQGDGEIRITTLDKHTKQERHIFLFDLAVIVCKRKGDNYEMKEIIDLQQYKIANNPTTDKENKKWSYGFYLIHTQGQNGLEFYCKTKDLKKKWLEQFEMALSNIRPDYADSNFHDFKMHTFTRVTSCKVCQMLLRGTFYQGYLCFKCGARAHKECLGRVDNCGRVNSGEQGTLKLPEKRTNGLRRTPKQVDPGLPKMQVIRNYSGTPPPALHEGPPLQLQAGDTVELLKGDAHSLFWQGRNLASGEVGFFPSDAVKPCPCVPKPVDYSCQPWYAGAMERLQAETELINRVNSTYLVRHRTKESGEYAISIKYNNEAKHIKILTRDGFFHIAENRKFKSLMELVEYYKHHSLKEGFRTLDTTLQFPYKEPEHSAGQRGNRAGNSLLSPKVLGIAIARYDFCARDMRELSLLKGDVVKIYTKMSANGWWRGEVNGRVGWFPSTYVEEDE
Chain of UniProt Q9HCS7 (Q9HCS7 whole entry, looked up): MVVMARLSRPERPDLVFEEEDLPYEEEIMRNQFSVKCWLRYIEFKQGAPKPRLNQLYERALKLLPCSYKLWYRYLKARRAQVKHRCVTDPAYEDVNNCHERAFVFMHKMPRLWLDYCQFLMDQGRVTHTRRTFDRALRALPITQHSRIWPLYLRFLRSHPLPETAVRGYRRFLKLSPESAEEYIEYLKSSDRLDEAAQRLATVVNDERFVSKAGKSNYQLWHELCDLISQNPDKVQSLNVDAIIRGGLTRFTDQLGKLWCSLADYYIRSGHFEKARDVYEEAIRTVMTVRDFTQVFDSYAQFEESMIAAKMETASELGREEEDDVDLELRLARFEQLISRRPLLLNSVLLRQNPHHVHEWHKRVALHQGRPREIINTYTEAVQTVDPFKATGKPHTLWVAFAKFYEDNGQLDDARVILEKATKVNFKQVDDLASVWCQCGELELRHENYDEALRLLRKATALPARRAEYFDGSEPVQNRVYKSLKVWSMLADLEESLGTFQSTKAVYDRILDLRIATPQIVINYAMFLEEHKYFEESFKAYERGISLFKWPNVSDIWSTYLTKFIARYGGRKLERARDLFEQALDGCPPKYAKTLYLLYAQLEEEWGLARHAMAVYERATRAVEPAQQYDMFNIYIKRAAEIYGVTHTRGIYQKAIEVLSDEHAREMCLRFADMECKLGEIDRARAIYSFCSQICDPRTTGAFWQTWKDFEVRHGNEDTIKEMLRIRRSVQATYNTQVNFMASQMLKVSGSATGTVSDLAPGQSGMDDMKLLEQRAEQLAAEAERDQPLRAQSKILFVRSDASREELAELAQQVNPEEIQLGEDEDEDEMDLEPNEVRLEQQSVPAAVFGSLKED

| Target | log2 fold change |
| --- | --- |
| ZDHHC17 (UniProt Q8IUH5) | -0.028 |
| VPS72 (UniProt Q15906) | 0.073 |
| ZNF609 (UniProt O15014) | -0.044 |
| UQCRC2 (UniProt P22695) | -0.043 |
| UPF3B (UniProt Q9BZI7) | 0.005 |
| VRK2 (UniProt Q86Y07) | 0.17 |
| ZNF598 isoform 3 (UniProt Q86UK7) | 0.032 |
| ZMYM1 (UniProt Q5SVZ6) | 0.007 |
| VARS (UniProt P26640) | 0.06 |
| VAC14 (UniProt Q08AM6) | 0.058 |
| VASP (UniProt P50552) | -0.001 |
| ZHX1 (UniProt Q9UKY1) | -0.096 |
| VPS54 (UniProt Q9P1Q0) | 0.146 |
| WDR91 (UniProt A4D1P6) | 0.056 |
| ZBTB40 (UniProt Q9NUA8) | -0.051 |
| YES1 (UniProt P07947) | -0.087 |

| Target | log2 fold change |
| --- | --- |
| WDR77 (UniProt Q9BQA1) | -0.013 |
| ZDHHC18 (UniProt Q9NUE0) | -0.158 |
| ZC2HC1A (UniProt Q96GY0) | 0.1 |
| VPS35L (UniProt Q7Z3J2) | 0.008 |
| VPS11 (UniProt Q9H270) | -0.002 |
| VPS13C (UniProt Q709C8) | -0.039 |
| ZMYM4 (UniProt Q5VZL5) | -0.061 |
| USP10 isoform 2 (UniProt Q14694) | -0.013 |
| XAB2 (UniProt Q9HCS7) | 0.017 |
| VAV3 isoform 4 (UniProt Q9UKW4) | 0.08 |
| WDR3 (UniProt Q9UNX4) | 0.027 |
| VAV1 (UniProt P15498) | 0.04 |
| WRN (UniProt Q14191) | 0.022 |
| WDR41 (UniProt Q9HAD4) | 0.005 |
| YLPM1 (UniProt P49750) | 0.021 |

Compound: Cn1cc(CNCC2CCN(c3ncc(C(=O)NO)cn3)CC2)c2ccccc21 [quisinostat]
Test: as above
Summary of the method: as §1

| Target | log2 fold change |
| --- | --- |
| ZDHHC17 (UniProt Q8IUH5) | 0.045 |
| VPS72 (UniProt Q15906) | 0.005 |
| ZNF609 (UniProt O15014) | -0.006 |
| UQCRC2 (UniProt P22695) | 0.007 |
| UPF3B (UniProt Q9BZI7) | -0.013 |
| VRK2 (UniProt Q86Y07) | -0.044 |
| ZNF598 isoform 3 (UniProt Q86UK7) | -0.023 |
| ZMYM1 (UniProt Q5SVZ6) | -0.08 |
| VARS (UniProt P26640) | -0.021 |
| VAC14 (UniProt Q08AM6) | -0.07 |
| VASP (UniProt P50552) | 0.012 |
| ZHX1 (UniProt Q9UKY1) | -0.035 |
| VPS54 (UniProt Q9P1Q0) | -0.409 (active) |
| WDR91 (UniProt A4D1P6) | 0.005 |
| ZBTB40 (UniProt Q9NUA8) | -0.01 |
| YES1 (UniProt P07947) | -0.084 |

| Target | log2 fold change |
| --- | --- |
| WDR77 (UniProt Q9BQA1) | 0.014 |
| ZDHHC18 (UniProt Q9NUE0) | -0.008 |
| ZC2HC1A (UniProt Q96GY0) | -0.082 |
| VPS35L (UniProt Q7Z3J2) | -0.046 |
| VPS11 (UniProt Q9H270) | -0.055 |
| VPS13C (UniProt Q709C8) | -0.034 |
| ZMYM4 (UniProt Q5VZL5) | -0.028 |
| USP10 isoform 2 (UniProt Q14694) | -0.081 |
| XAB2 (UniProt Q9HCS7) | 0.106 |
| VAV3 isoform 4 (UniProt Q9UKW4) | 0.121 |
| WDR3 (UniProt Q9UNX4) | 0.044 |
| VAV1 (UniProt P15498) | 0.022 |
| WRN (UniProt Q14191) | -0.042 |
| WDR41 (UniProt Q9HAD4) | -0.036 |
| YLPM1 (UniProt P49750) | -0.015 |

Compound: Cn1cncc1[C@@](N)(c1ccc(Cl)cc1)c1ccc2c(c1)c(-c1cccc(Cl)c1)cc(=O)n2C [tipifarnib]
Test: as above
Summary of the method: as §1

| Target | log2 fold change |
| --- | --- |
| ZDHHC17 (UniProt Q8IUH5) | 0.118 |
| VPS72 (UniProt Q15906) | 0.088 |
| ZNF609 (UniProt O15014) | 0.01 |
| UQCRC2 (UniProt P22695) | -0.011 |
| UPF3B (UniProt Q9BZI7) | 0.014 |
| VRK2 (UniProt Q86Y07) | -0.018 |
| ZNF598 isoform 3 (UniProt Q86UK7) | -0.019 |
| ZMYM1 (UniProt Q5SVZ6) | -0.012 |
| VARS (UniProt P26640) | 0.012 |
| VAC14 (UniProt Q08AM6) | -0.059 |
| VASP (UniProt P50552) | 0.008 |
| ZHX1 (UniProt Q9UKY1) | 0.007 |
| VPS54 (UniProt Q9P1Q0) | -0.111 |
| WDR91 (UniProt A4D1P6) | 0.014 |
| ZBTB40 (UniProt Q9NUA8) | 0.078 |
| YES1 (UniProt P07947) | -0.157 |

| Target | log2 fold change |
| --- | --- |
| WDR77 (UniProt Q9BQA1) | 0.048 |
| ZDHHC18 (UniProt Q9NUE0) | 0.177 |
| ZC2HC1A (UniProt Q96GY0) | -0.02 |
| VPS35L (UniProt Q7Z3J2) | 0.03 |
| VPS11 (UniProt Q9H270) | -0.002 |
| VPS13C (UniProt Q709C8) | -0.177 |
| ZMYM4 (UniProt Q5VZL5) | -0.051 |
| USP10 isoform 2 (UniProt Q14694) | -0.007 |
| XAB2 (UniProt Q9HCS7) | -0.046 |
| VAV3 isoform 4 (UniProt Q9UKW4) | -0.012 |
| WDR3 (UniProt Q9UNX4) | -0.003 |
| VAV1 (UniProt P15498) | 0 |
| WRN (UniProt Q14191) | -0.005 |
| WDR41 (UniProt Q9HAD4) | -0.077 |
| YLPM1 (UniProt P49750) | -0.011 |

— the supplement of paper PMC10849652
